Assay results published in the supplement of paper PMC10849652.
The full data set covers some 8,800 targets. This sample favours those with a hit. About 0.5% of all pairs of compound and target were hits. A number with no mark means an inactive call.

Key:
Assay in all cases: log2 fold change, soluble protein after heating vs DMSO (PISA); higher = thermal stabilisation; K562 lysate, 10 uM; active = over 0.2 and 3.5 SD of the protein, either way, in both replicates (recomputed)
vemurafenib = compound: CCCS(=O)(=O)Nc1ccc(F)c(C(=O)c2c[nH]c3ncc(-c4ccc(Cl)cc4)cc23)c1F [vemurafenib]
Procedure, shortened: (§1)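 Quantification was by TMTpro 16plex LC-MS/MS with equalised channel sums, applied to the supernatant after 21,000xg for 90 min. Samples were crude K562 extract at 1 mg/mL protein in PBS pH 7.4 with 1 mM MgCl2, treated with 10 μM compound for 30 min, heated for 3 min across 48°C-58°C, pooled and brought to 0.5% NP-40 at 4°C. Values are log-two fold changes in thermal stability relative to solvent controls, from duplicates.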

[1] = compound: CCCS(=O)(=O)Nc1ccc(F)c(C(=O)c2c[nH]c3ncc(Cl)cc23)c1F
Procedure, shortened: as §1

barasertib = compound: CCN(CCCOc1ccc2c(Nc3cc(CC(=O)Nc4cccc(F)c4)[nH]n3)ncnc2c1)CCOP(=O)(O)O [barasertib]
Procedure, shortened: as §1

[2] = compound: CC[C@@H]1C(=O)N(C)c2cnc(Nc3ccc(C(=O)NC4CCN(C)CC4)cc3OC)nc2N1C1CCCC1
Procedure, shortened: as §1

volasertib = compound: CC[C@@H]1C(=O)N(C)c2cnc(Nc3ccc(C(=O)N[C@H]4CC[C@H](N5CCN(CC6CC6)CC5)CC4)cc3OC)nc2N1C(C)C [volasertib]
Procedure, shortened: as §1

[3] = compound: CCn1c(C(=O)N(C2CC2)C2CC2)cc2c3c(ncn3C)c(Nc3cc(C)n(C)n3)nc21
Procedure, shortened: as §1

[4] = compound: CCn1cc(-c2ccnc3[nH]c(-c4cccc(CN(C)C)c4)cc23)c(-c2ccc(NC(=O)N(C)C)cc2)n1
Procedure, shortened: as §1

[5] = compound: CN1CCC(CNc2ccc3ncc(-c4cccc(OC(F)(F)F)c4)n3n2)CC1
Procedure, shortened: as §1

saracatinib = compound: CN1CCN(CCOc2cc(OC3CCOCC3)c3c(Nc4c(Cl)ccc5c4OCO5)ncnc3c2)CC1 [saracatinib]
Procedure, shortened: as §1

sotrastaurin = compound: CN1CCN(c2nc(C3=C(c4c[nH]c5ccccc45)C(=O)NC3=O)c3ccccc3n2)CC1 [sotrastaurin]
Procedure, shortened: as §1

Sequence of UniProt Q8IWF6 (Q8IWF6 whole entry, looked up): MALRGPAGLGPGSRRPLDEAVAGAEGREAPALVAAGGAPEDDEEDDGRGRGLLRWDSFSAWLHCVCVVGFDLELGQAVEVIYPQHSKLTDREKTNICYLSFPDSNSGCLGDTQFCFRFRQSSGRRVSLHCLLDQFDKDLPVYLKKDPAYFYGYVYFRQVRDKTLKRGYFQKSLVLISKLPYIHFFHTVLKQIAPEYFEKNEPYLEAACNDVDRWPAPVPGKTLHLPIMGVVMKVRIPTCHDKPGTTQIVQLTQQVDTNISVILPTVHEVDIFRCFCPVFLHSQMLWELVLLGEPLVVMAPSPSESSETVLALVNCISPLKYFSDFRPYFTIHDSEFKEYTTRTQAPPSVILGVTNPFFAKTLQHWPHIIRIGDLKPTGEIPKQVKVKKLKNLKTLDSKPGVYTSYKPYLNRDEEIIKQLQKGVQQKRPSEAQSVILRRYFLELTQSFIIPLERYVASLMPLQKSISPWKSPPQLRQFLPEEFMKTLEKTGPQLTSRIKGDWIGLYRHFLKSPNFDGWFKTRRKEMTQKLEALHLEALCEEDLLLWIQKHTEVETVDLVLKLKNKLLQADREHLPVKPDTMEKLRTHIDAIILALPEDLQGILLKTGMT
Sequence of UniProt Q8WUH1 (Q8WUH1 whole entry, looked up): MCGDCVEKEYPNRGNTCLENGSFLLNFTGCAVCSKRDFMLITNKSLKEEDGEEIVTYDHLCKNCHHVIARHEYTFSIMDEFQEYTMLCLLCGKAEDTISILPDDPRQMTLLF
Sequence of UniProt Q8WWK9 (Q8WWK9 whole entry, looked up): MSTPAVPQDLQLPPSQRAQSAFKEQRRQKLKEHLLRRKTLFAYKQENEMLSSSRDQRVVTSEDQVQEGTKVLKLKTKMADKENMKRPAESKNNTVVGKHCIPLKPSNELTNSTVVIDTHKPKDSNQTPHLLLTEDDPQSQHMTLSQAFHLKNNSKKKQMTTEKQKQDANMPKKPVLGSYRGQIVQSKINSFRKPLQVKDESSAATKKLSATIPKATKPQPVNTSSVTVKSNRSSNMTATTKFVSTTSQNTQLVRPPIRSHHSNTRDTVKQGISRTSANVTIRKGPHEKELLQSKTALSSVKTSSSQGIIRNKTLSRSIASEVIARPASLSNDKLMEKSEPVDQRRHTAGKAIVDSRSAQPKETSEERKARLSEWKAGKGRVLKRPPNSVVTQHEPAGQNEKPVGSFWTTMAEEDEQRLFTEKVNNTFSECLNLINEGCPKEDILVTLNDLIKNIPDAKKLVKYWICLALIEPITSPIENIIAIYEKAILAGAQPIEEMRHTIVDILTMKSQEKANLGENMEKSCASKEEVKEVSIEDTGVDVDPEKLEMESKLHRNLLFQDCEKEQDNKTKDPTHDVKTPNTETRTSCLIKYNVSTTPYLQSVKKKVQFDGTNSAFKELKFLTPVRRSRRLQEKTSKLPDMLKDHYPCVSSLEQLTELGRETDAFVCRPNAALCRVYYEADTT
Sequence of UniProt O60716 (O60716 whole entry, looked up): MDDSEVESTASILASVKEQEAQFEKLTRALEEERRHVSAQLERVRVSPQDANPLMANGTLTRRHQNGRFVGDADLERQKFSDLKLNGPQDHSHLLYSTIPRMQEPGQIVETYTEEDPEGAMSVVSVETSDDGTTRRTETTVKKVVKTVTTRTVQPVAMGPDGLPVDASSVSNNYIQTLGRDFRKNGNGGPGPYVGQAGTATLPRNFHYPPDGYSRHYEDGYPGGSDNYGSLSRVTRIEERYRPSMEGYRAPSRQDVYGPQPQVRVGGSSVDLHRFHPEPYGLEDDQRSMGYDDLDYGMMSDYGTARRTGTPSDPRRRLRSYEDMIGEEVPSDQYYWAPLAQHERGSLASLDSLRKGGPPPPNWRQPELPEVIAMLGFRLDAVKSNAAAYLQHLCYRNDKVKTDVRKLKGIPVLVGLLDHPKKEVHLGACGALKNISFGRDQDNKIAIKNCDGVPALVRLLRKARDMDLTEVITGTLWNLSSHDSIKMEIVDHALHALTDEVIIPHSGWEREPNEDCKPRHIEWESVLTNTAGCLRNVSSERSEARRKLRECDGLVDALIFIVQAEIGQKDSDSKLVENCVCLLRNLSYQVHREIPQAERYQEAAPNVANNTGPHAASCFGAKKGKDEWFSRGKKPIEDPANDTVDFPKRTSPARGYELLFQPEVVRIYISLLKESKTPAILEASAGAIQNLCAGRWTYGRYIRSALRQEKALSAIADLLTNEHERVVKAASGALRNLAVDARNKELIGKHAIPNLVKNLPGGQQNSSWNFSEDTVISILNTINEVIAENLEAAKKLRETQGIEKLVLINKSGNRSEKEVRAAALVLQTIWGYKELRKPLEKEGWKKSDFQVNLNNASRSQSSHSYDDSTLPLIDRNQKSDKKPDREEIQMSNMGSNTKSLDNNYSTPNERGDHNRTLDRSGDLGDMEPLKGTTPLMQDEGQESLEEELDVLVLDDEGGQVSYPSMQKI
Sequence of UniProt Q16850 (Q16850 whole entry, looked up): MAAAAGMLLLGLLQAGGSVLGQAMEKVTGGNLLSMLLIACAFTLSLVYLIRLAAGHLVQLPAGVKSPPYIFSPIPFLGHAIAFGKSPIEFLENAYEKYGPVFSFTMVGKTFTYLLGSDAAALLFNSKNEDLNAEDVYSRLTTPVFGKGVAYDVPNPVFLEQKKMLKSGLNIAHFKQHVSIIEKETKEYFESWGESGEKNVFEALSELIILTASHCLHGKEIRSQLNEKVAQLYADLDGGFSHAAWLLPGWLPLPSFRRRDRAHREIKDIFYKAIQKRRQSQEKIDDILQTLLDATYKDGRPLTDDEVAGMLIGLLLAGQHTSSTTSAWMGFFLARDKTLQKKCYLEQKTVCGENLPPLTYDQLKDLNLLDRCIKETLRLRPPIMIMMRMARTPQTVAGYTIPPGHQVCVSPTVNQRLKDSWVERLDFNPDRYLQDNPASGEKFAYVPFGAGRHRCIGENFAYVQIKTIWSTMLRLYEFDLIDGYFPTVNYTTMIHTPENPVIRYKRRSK
Sequence of UniProt P30622 (P30622 whole entry, looked up): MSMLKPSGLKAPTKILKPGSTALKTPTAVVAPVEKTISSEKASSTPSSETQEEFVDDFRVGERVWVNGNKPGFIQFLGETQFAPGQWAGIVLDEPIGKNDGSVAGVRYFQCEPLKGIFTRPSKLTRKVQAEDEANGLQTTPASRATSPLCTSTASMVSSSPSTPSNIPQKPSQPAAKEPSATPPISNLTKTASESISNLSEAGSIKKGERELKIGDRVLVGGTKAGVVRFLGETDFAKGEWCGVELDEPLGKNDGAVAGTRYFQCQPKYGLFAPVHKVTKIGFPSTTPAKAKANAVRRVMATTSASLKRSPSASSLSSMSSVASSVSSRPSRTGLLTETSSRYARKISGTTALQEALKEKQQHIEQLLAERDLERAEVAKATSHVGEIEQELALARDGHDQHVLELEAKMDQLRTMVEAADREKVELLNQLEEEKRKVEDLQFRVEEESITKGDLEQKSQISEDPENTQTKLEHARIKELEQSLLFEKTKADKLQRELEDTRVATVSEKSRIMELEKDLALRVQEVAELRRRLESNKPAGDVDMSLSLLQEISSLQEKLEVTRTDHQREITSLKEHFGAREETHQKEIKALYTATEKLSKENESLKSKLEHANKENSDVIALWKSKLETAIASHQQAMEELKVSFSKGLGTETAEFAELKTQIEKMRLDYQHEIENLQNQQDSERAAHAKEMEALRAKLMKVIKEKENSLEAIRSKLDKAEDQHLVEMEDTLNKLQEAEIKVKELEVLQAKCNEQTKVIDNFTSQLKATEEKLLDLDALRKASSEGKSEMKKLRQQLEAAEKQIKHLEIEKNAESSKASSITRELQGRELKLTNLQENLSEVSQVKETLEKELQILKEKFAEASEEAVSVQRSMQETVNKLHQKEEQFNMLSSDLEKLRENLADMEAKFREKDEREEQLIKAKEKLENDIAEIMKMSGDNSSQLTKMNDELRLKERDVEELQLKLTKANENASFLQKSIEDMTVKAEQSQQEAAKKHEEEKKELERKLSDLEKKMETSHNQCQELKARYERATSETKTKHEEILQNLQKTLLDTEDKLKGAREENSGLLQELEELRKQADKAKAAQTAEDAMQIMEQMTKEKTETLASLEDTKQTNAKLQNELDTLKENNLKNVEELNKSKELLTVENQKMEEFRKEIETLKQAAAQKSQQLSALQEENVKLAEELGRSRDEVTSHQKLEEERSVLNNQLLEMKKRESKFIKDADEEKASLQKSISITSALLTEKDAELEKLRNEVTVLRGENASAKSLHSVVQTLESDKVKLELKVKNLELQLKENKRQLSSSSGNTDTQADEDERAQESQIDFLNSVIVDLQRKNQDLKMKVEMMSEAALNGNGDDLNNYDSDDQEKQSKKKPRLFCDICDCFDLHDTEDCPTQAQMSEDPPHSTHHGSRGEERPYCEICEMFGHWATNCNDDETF
Sequence of UniProt Q9BW66 (Q9BW66 whole entry, looked up): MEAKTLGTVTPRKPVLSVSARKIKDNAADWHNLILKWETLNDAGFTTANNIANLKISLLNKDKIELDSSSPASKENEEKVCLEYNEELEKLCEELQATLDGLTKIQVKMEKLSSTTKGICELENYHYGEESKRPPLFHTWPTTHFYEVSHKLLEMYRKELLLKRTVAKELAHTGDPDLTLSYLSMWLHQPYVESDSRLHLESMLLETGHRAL
Sequence of UniProt P49674 (P49674 whole entry, looked up): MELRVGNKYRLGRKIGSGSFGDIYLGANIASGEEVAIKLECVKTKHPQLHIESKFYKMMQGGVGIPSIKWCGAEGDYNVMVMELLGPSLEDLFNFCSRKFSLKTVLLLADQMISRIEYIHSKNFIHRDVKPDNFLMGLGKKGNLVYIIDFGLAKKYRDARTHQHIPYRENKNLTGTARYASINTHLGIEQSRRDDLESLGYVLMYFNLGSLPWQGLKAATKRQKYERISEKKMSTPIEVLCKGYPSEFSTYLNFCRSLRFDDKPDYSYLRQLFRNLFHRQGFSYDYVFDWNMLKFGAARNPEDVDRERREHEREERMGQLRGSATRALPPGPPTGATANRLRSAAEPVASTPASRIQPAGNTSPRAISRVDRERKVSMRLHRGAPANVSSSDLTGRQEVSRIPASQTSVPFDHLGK

| Target | log2 fold change (vemurafenib) | log2 fold change [1] | log2 fold change (barasertib) | log2 fold change [2] | log2 fold change (volasertib) | log2 fold change [3] | log2 fold change [4] | log2 fold change [5] | log2 fold change (saracatinib) | log2 fold change (sotrastaurin) |
| --- | --- | --- | --- | --- | --- | --- | --- | --- | --- | --- |
| DNAJC5 (UniProt Q9H3Z4) | 0.001 | -0.02 | 0.008 | -0.031 | 0.012 | 0.015 | -0.476 (active) | 0.243 | 0.01 | 0.041 |
| COG6 (UniProt Q9Y2V7) | 0.062 | 0.013 | 0.072 | -0.004 | -0.046 | 0.015 | -0.116 | 0.017 | 0.073 | -0.017 |
| CSNK1E (UniProt P49674) | -0.013 | -0.038 | 0.029 | 0.135 | -0.01 | 0.11 | -0.013 | 0.237 | 0.069 | 0.061 |
| CHML (UniProt P26374) | 0.01 | 0.008 | 0.004 | 0.011 | 0.022 | -0.007 | -0.012 | 0.026 | -0.002 | 0.005 |
| DICER1 (UniProt Q9UPY3) | -0.002 | 0.05 | 0.01 | 0.003 | -0.068 | 0.021 | 0.275 | 0.036 | 0.005 | -0.018 |
| DCUN1D4 isoform 3 (UniProt Q92564) | 0.066 | 0.075 | -0.027 | -0.321 (active) | 0.049 | -0.02 | -0.036 | 0.02 | 0.005 | 0.028 |
| CTNND1 isoform 3 (UniProt O60716) | 0.06 | 0.037 | 0.036 | -0.034 | -0.098 | 0.073 | -0.032 | 0.004 | -0.012 | 0.024 |
| CLIP1 isoform 1 (UniProt P30622) | -0.011 | 0.016 | -0.011 | 0.034 | 0.034 | -0.03 | -0.055 | 0.02 | 0.021 | 0.008 |
| CINP isoform 3 (UniProt Q9BW66) | -0.071 | 0.01 | 0.052 | 0.098 | -0.05 | -0.033 | -0.331 | 0.189 | 0.047 | 0.014 |
| COASY isoform 2 (UniProt Q13057) | 0.076 | 0.017 | 0.011 | -0.075 | -0.098 | 0.034 | -0.063 | 0.038 | 0.021 | 0.079 |
| DNAH10 (UniProt Q8IVF4) | 0.067 | 0 | 0.069 | 0.064 | 0.044 | -0.05 | -0.582 (active) | 0.139 | 0.022 | -0.029 |
| CLP1 (UniProt Q92989) | -0.035 | 0 | 0.03 | -0.045 | -0.05 | 0.015 | -0.13 | 0.096 | 0.115 | 0.036 |
| CHURC1 isoform 2 (UniProt Q8WUH1) | 0.019 | -0.166 | 0.194 | 0.038 | 0.129 | 0.018 | -0.108 | 0.024 | -0.071 | -0.013 |
| CLPTM1L (UniProt Q96KA5) | -0.006 | 0.049 | 0.079 | 0.067 | -0.043 | 0.012 | -0.099 | 0.016 | 0.049 | -0.001 |
| CUX1 isoform 3 (UniProt P39880) | 0.059 | -0.012 | -0.011 | 0.028 | -0.004 | -0.006 | 0.107 | -0.152 | 0.018 | 0.029 |
| CSK (UniProt P41240) | 0.43 | 0.304 | 0.187 | -0.046 | -0.09 | -0.068 | 0.015 | 0.096 | 0.37 | -0.043 |

| Target | log2 fold change (vemurafenib) | log2 fold change [1] | log2 fold change (barasertib) | log2 fold change [2] | log2 fold change (volasertib) | log2 fold change [3] | log2 fold change [4] | log2 fold change [5] | log2 fold change (saracatinib) | log2 fold change (sotrastaurin) |
| --- | --- | --- | --- | --- | --- | --- | --- | --- | --- | --- |
| CKAP2 (UniProt Q8WWK9) | -0.095 | 0.01 | -0.014 | 0.073 | 0.009 | -0.024 | 0.062 | -0.094 | 0.019 | 0.019 |
| DENND6A (UniProt Q8IWF6) | 0.025 | 0.033 | 0.066 | 0.029 | -0.062 | 0.019 | 0.017 | 0.004 | -0.012 | -0.027 |
| DNAAF5 (UniProt Q86Y56) | -0.006 | -0.007 | 0.03 | -0.062 | -0.06 | 0.047 | -0.035 | -0.049 | 0.04 | 0.044 |
| CSNK1A1 (UniProt P48729) | -0.044 | 0.017 | -0.003 | 0.078 | -0.066 | 0.097 | 0.065 | 0.171 | 0.02 | 0.048 |
| DHRS11 (UniProt Q6UWP2) | 0.015 | 0.007 | 0 | -0.019 | -0.026 | 0.023 | -0.03 | 0.025 | 0.013 | 0.004 |
| DLD (UniProt P09622) | 0.007 | 0.003 | -0.032 | 0.032 | 0.057 | -0.018 | -0.071 | 0.04 | 0.009 | -0.015 |
| DES (UniProt P17661) | 0.084 | 0.008 | -0.001 | 0.045 | 0.058 | -0.026 | -0.434 (active) | 0.149 | 0.106 | -0.012 |
| DNAH5 (UniProt Q8TE73) | 0.007 | 0.074 | 0.006 |  | 0.02 | -0.035 | -0.481 (active) | 0.122 | 0.007 |  |
| CNTN4 (UniProt Q8IWV2) | 0.237 | 0.12 | 0.03 | 0.295 | 0.024 | -0.326 | -0.474 | 0.128 |  | -0.076 |
| DCP2 (UniProt Q8IU60) | -0.05 | -0.038 | 0.014 | 0.016 | -0.061 | -0.028 | 0.059 | -0.13 | -0.023 | -0.01 |
| CLASP2 (UniProt O75122) | 0.241 | 0.072 | -0.015 | 0.021 | -0.052 | -0.098 | -0.077 | 0.073 |  | 0.18 |
| CSNK1G3 (UniProt Q9Y6M4) | -0.004 | -0.053 | -0.028 |  | 0.002 | 0.039 | -0.095 | 0.065 | 0.043 | 0.035 |
| CIC (UniProt I3L2J0) | -0.077 | -0.043 | 0.4 (active) | -0.057 | -0.032 | 0.001 | -0.05 | -0.004 | 0.021 | -0.016 |
| DDA1 (UniProt Q9BW61) | -0.02 | 0.038 | -0.004 | 0.003 | 0 | 0.046 | 0 | -0.023 | 0.019 | -0.025 |
| COMT (UniProt P21964) | -0.052 | 0.012 | 0.024 | -0.101 | -0.056 | 0.039 | 0.026 | 0.005 | 0.008 | 0.036 |
| CYP51A1 (UniProt Q16850) | -0.014 | -0.007 | -0.011 | 0.053 | 0.01 | -0.02 | -0.103 | -0.066 | -0.043 | 0.001 |
